Measured values taken from PubChem BioAssay AID651719 (The Scripps Research Institute Molecular Screening Center, 2012).
Among all 360,000 compounds or so, about 1,600 (0.44%) were called active. The sample as a whole holds a higher share of actives than the screen did. A number with no mark means an inactive call.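 How the source made its calls: active means inhibition above the screen-wide average plus 3 SD (cut at about 13% in these data); inactive means the rest.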

target: Galanin receptor type 3 (Homo sapiens) (UniProt O60755); experiment: GalR3 antagonists in HEK293 cells, primary screen, cell-based, fluorescence readout (AID 651719); conditions: HEK293 GalR3-CNG cAMP membrane potential fluorescence; at 3 µM; hits give high values;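 further: forskolin and galanin both at EC90 stimulate the cells; cAMP rise reported by CNG channel membrane potential dye signal; 0% = forskolin plus galanin with DMSO and 100% = forskolin alone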
Sequence (O60755 1-299 limits assumed): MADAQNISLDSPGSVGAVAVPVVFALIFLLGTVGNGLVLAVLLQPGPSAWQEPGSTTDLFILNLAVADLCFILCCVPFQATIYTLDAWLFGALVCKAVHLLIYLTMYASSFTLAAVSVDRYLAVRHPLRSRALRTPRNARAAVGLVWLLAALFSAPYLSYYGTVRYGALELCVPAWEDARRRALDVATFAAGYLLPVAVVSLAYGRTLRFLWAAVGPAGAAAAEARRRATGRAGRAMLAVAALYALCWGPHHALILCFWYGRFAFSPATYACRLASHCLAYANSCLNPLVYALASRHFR

SMILES | inhibition
O=c1[nH]c(=O)n(-c2ccccc2)c(O)c1C=NC12CN3CN(CN(C3)C1)C2 | 5.15%
O=c1c2ccccc2nc(-c2ccccc2)n1-c1ccccn1 | -5.42%
O=S(=O)(c1ccccc1)N1CCC2CCNC2C1 (stereo not given) | -5.66%
Cc1cc(N2CCNC[C@@H]2C)ccc1N1CC[C@H](O)C1 | -7.28%
CC12CCC(O)CC1CCC1C2CCC2(C)C(C(=O)CC(O)C(F)(F)F)CCC12 (stereo not given) | -1.5%
C[C@]12CC[C@H](O)C[C@H]1CC[C@@H]1C2CC[C@]2(C)[C@@H](C3=CC(=O)OC3)[C@@H](O)C[C@]12O (stereo not given in full) | 30.2% (active)
C/C=C/CC1(CC)C(=O)NC(=S)NC1=O | -12.8%
Cc1ccc(-n2c(-c3ccc([N+](=O)[O-])cc3)nc3ccccc3c2=O)cc1 | -3.3%
Brc1ccc2c(c1)CNCc1cnnn1-2 | -5.56%
COc1cc(OC)cc(C(=O)NCCN2CCC3(CC2)C(=O)NCN3c2ccccc2)c1 | -6.02%
CCN(CC)C(=O)c1ccc(NC(=O)c2cc(-n3cnnc3)ccc2Cl)cc1 | -1.92%
COC(=O)C1=C(c2cc3ccccc3s2)C[C@@H]2CC[C@H]1N2C(=O)NCCO | -2.95%
COc1ccc(-n2c(-c3ccccc3)nc3ccccc3c2=O)cc1 | 16.9% (active)
CCOC(=O)[C@]12Cc3ccccc3[C@H]1N(C1CCCCC1)C(=O)c1cc(OC)ccc12 | -8.42%
CCCCCCCCCCCCn1ccc(=N)cc1 | 75.6% (active)
COc1ccc2c(c1)[C@@]13CCCCC1[C@@H](C2)NCC3 (stereo not given in full) | -3.82%
COC1C(O)C(C)OC(OC2CCC3(C=O)C(CCC4C3CCC3(C)C(C5=CC(=O)OC5)CCC43O)C2)C1O (stereo not given) | 43% (active)
CCCC(C)n1[nH]c(=O)c2c1NC(=O)CSC2c1ccc(OC)c(OC)c1 (stereo not given) | -3.1%
CCN(CC)C(=O)[C@@H]1C=C2c3cccc4[nH]c(Br)c(c34)C[C@H]2N(C)C1 | -11%
COC(=O)C1=C(c2cc3ccccc3s2)C[C@@H]2CC[C@H]1N2C(=O)NC(C)C | -4.53%
CS(=O)(=O)N1CCC2CCNC2C1 (stereo not given) | 0.87%
COc1ccc(CN2CCN(c3ccccc3F)CC2)c(OC)c1 | -4.46%
Clc1ccc([C@@H]2CC3CCC2N3)cn1 (stereo not given in full) | -3.43%
COC(=O)C1=C(c2cc3ccccc3s2)C[C@@H]2CC[C@H]1N2C(=O)NCc1cccc2ccccc12 | 17.8% (active)
CCC(C)NC1(c2ccccc2)CCCCC1 (stereo not given) | -2.56%
